ChEMBL document CHEMBL2218924, “A broad activity screen in support of a chemogenomic map for kinase signalling research and drug discovery” (Biochem J, 2013)

How the values were obtained:
[1] = biological target: T1, AMP-activated protein kinase (AMPK) alpha-1/beta-1/gamma-1 (Homo sapiens) (UniProt P54619+Q9Y478+Q13131); conditions: at 1 µM
[2] = biological target: T1, AMP-activated protein kinase (AMPK) alpha-1/beta-1/gamma-1 (Homo sapiens); conditions: at 10 µM
[3] = biological target: T2, AMP-activated protein kinase, AMPK (Homo sapiens) (UniProt P54646+O43741+P54619+Q9UGJ0+Q9Y478+Q13131+Q9UGI9); conditions: at 1 µM
[4] = biological target: T2, AMP-activated protein kinase, AMPK (Homo sapiens); conditions: at 10 µM
[5] = biological target: T3, NUAK family SNF1-like kinase 1 (Homo sapiens) (UniProt O60285); conditions: at 1 µM
T3 sequence (whole entry): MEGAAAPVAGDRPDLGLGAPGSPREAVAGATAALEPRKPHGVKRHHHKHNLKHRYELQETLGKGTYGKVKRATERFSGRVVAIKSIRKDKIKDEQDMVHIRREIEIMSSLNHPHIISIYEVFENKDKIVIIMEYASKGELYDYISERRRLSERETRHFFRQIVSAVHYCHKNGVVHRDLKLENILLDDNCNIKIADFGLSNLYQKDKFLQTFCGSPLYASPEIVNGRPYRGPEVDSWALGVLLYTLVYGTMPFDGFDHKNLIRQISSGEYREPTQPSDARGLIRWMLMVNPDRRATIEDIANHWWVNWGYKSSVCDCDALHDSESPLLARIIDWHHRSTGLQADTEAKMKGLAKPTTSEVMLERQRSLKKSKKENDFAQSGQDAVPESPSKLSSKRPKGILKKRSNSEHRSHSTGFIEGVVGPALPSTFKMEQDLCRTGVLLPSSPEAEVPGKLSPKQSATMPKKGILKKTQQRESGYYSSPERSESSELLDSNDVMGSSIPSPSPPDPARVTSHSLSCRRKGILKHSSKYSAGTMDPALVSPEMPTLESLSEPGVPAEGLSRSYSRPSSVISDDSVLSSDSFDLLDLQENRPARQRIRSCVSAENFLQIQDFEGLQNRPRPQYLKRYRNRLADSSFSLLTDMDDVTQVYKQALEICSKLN

[6] = biological target: T3, NUAK family SNF1-like kinase 1 (Homo sapiens); conditions: at 10 µM
[7] = biological target: cAMP-dependent protein kinase catalytic subunit alpha (Homo sapiens) (UniProt P17612); conditions: at 1 µM
[8] = biological target: cAMP-dependent protein kinase catalytic subunit alpha (Homo sapiens) (UniProt P17612); conditions: at 10 µM
[9] = biological target: RAC-gamma serine/threonine-protein kinase (Homo sapiens) (UniProt Q9Y243); conditions: at 1 µM
Sequence of RAC-gamma serine/threonine-protein kinase (Homo sapiens) (Q9Y243 whole entry): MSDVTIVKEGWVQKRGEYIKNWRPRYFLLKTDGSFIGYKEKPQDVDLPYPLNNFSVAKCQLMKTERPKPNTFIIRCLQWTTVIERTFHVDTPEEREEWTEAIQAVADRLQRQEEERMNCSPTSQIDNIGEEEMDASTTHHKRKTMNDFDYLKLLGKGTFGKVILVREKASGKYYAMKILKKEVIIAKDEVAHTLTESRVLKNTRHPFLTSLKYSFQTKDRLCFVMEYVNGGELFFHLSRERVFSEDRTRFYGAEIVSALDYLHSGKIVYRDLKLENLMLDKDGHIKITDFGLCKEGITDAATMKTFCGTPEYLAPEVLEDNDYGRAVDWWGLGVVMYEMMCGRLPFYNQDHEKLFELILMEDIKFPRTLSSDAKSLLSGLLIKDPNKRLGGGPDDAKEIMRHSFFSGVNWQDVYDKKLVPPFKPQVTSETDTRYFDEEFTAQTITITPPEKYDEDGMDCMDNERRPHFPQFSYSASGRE

[10] = biological target: RAC-gamma serine/threonine-protein kinase (Homo sapiens) (UniProt Q9Y243); conditions: at 10 µM
[11] = biological target: T4, Activin receptor type-1B (Homo sapiens) (UniProt P36896); conditions: at 1 µM
T4 sequence (whole entry): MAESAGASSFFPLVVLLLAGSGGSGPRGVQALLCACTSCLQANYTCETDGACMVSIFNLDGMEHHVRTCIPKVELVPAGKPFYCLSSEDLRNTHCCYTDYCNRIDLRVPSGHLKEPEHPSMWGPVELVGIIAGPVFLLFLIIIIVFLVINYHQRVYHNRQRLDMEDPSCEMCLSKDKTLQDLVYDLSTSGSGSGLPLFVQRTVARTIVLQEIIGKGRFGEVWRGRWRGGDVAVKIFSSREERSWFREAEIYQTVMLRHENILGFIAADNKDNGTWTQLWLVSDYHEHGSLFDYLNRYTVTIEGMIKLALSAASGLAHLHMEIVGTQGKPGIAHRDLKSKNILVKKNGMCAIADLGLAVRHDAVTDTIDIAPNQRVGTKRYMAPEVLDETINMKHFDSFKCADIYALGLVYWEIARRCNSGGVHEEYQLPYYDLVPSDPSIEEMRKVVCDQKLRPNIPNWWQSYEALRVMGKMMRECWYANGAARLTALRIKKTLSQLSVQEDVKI

[12] = biological target: T4, Activin receptor type-1B (Homo sapiens); conditions: at 10 µM
[13] = biological target: Platelet-derived growth factor receptor beta (Homo sapiens) (UniProt P09619); conditions: at 10 µM
[14] = biological target: T5, Mitogen-activated protein kinase kinase kinase 5 (Homo sapiens) (UniProt Q99683); conditions: at 1 µM
T5 sequence (whole entry): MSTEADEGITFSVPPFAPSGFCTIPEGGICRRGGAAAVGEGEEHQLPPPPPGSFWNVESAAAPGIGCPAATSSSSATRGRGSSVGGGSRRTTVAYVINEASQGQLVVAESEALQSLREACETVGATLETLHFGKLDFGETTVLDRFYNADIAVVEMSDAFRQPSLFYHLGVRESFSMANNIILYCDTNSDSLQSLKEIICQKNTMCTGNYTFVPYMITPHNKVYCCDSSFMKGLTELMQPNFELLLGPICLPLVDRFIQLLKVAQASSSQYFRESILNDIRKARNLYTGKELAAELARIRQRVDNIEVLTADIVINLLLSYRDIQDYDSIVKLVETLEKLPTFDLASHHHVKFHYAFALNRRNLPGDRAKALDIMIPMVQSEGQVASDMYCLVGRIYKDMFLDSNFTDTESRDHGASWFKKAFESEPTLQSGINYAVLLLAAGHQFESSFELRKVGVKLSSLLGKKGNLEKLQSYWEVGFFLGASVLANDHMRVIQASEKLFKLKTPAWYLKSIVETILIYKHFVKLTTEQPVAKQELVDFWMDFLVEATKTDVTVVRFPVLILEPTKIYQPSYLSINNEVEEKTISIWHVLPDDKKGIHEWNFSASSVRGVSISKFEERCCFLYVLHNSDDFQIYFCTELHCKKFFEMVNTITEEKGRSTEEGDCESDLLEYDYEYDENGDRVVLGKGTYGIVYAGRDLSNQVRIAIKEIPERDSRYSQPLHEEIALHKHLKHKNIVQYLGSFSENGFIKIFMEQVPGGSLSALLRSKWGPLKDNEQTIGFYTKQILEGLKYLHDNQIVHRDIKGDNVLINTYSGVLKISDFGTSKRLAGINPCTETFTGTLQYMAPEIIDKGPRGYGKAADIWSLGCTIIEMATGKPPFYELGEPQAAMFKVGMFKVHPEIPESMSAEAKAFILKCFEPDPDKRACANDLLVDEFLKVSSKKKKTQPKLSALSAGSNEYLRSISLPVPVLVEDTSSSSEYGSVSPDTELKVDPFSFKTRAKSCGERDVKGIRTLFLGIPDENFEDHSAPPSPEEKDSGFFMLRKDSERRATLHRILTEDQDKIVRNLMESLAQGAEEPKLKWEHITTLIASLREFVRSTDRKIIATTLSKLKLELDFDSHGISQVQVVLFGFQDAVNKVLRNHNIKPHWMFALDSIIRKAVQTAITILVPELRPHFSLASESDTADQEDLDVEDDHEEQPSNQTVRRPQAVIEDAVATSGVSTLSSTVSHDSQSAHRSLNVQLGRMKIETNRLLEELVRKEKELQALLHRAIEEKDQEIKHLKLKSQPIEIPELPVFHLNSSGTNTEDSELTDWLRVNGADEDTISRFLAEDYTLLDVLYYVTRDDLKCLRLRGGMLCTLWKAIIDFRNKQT

[15] = biological target: Platelet-derived growth factor receptor alpha (Homo sapiens) (UniProt P16234); conditions: at 1 µM
Sequence of Platelet-derived growth factor receptor alpha (Homo sapiens) (P16234 whole entry): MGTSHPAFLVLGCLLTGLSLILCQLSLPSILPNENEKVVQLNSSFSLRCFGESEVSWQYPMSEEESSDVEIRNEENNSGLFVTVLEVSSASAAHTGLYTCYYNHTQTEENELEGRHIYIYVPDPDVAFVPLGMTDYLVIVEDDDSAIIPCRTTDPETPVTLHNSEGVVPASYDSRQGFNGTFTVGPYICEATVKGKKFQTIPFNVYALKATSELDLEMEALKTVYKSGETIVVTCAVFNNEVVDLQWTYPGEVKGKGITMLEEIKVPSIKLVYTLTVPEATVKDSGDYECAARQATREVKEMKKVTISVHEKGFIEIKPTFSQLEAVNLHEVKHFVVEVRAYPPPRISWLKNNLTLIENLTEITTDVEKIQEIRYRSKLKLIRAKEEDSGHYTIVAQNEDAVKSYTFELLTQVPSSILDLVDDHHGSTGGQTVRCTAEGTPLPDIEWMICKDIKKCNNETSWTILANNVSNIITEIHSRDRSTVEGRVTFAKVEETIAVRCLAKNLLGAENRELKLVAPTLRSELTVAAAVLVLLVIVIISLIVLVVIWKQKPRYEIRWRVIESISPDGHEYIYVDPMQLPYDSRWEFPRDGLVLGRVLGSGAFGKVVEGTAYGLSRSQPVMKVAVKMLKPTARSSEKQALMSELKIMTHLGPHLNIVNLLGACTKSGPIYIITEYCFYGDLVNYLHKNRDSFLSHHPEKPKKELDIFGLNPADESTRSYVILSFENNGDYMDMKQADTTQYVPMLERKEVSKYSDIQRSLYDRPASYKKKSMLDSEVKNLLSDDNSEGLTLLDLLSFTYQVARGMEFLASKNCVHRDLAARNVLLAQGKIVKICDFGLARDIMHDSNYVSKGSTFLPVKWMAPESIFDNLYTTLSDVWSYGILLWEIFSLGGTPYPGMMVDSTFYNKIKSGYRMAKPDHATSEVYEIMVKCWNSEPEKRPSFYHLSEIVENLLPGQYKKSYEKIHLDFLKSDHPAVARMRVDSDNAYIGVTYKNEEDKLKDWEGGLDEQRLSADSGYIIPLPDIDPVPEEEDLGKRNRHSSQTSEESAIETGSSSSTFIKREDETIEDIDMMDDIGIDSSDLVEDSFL

[16] = biological target: Platelet-derived growth factor receptor alpha (Homo sapiens) (UniProt P16234); conditions: at 10 µM
[17] = biological target: ALK tyrosine kinase receptor (Homo sapiens) (UniProt Q9UM73); conditions: at 10 µM
Sequence of ALK tyrosine kinase receptor (Homo sapiens) (Q9UM73 19-1620 limits assumed): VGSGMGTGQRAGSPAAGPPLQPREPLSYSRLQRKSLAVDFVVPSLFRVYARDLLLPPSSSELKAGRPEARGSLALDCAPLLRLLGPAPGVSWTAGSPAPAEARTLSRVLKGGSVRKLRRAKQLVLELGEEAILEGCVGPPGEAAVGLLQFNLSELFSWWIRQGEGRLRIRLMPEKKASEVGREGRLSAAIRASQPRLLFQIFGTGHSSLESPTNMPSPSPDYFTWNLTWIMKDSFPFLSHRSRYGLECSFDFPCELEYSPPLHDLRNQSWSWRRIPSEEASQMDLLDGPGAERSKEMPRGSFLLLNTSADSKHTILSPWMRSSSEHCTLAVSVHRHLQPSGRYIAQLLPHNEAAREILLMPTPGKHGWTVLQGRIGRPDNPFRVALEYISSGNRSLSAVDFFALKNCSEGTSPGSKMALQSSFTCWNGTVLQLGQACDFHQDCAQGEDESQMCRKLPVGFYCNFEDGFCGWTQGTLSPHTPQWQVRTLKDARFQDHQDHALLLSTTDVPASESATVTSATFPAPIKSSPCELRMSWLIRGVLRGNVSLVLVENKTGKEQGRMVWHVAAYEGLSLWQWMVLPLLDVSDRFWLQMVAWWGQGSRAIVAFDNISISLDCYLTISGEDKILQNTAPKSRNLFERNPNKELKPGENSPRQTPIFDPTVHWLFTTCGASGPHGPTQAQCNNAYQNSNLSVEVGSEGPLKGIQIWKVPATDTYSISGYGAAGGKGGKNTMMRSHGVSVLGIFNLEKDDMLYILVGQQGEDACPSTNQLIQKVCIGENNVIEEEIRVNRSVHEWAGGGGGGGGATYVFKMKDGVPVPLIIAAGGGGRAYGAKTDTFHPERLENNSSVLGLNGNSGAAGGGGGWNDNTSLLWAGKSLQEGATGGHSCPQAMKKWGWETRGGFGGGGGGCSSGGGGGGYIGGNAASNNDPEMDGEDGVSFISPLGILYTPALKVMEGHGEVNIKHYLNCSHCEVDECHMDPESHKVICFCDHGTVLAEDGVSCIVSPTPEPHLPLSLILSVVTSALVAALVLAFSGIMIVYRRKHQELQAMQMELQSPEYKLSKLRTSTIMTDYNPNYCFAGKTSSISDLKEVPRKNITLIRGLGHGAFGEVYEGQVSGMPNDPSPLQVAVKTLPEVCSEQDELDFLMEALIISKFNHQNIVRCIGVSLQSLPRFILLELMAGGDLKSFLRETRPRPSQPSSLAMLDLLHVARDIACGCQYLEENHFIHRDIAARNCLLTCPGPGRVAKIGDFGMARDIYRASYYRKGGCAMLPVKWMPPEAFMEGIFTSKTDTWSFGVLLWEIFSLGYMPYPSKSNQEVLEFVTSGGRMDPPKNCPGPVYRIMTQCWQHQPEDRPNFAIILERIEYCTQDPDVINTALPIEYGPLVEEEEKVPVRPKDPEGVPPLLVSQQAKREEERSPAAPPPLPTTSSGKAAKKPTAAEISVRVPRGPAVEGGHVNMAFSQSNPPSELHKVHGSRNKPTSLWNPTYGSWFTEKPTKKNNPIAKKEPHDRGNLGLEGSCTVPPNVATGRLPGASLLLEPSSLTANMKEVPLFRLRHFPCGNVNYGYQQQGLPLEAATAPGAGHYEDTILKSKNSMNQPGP

[18] = biological target: Platelet-derived growth factor receptor beta (Homo sapiens) (UniProt P09619); conditions: at 1 µM
[19] = biological target: T6, 3-phosphoinositide-dependent protein kinase 1 (Homo sapiens) (UniProt O15530); conditions: at 1 µM
T6 sequence (whole entry): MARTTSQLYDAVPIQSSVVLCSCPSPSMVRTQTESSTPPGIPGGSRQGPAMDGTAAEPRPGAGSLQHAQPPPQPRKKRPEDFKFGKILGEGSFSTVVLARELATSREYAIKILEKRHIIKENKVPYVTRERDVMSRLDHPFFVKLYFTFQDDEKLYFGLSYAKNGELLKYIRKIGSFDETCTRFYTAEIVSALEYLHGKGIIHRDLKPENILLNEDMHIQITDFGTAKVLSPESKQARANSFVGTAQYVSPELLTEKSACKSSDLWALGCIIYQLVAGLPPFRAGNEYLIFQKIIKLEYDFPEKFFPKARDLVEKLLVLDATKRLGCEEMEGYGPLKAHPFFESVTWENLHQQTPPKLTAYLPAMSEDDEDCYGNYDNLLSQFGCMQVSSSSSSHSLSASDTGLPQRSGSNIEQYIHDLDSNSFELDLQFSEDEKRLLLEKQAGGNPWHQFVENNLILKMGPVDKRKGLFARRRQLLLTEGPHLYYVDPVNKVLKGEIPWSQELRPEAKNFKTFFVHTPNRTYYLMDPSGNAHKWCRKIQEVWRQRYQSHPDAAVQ

[20] = biological target: T6, 3-phosphoinositide-dependent protein kinase 1 (Homo sapiens); conditions: at 10 µM

T1 sequence (P54619 whole entry): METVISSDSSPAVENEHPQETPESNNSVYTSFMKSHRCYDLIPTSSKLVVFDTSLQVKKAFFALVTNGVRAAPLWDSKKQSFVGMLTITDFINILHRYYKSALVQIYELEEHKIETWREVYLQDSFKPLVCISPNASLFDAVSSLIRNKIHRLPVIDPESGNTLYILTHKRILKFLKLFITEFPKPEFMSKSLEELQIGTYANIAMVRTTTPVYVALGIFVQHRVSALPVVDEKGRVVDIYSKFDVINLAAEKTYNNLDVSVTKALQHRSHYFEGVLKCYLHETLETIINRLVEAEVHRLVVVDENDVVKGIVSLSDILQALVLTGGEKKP
T1 sequence (Q13131 whole entry partner): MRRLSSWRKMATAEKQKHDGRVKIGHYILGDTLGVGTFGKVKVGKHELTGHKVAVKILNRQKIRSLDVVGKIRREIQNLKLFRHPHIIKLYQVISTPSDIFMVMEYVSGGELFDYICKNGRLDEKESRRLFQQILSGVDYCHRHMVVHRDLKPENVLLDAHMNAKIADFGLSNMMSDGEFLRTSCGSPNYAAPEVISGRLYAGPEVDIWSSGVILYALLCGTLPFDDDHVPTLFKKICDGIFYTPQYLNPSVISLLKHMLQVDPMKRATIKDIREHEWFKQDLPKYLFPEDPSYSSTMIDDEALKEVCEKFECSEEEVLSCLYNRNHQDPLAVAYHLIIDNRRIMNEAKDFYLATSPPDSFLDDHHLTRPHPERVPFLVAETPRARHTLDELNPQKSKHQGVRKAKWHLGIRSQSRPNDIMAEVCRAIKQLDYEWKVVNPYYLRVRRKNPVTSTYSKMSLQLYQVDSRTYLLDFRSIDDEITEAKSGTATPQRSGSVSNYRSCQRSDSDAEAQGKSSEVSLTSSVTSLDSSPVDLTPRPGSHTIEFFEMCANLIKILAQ
T1 sequence (Q9Y478 2-270 partner limits assumed): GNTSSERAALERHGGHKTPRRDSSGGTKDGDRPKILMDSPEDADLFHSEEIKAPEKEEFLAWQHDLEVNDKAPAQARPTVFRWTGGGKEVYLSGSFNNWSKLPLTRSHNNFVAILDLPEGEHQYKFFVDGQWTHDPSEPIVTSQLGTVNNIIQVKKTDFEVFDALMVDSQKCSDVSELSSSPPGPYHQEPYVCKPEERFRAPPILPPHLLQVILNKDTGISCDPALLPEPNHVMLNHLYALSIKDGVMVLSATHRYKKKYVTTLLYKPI

O=S(=O)(NCCNC/C=C/c1ccc(Br)cc1)c1cccc2cnccc12
residual activity [1]: 52% | residual activity [2]: 15% | residual activity [3]: 60% | residual activity [4]: 19% | residual activity [5]: 42% | residual activity [6]: 11% | residual activity [7]: 2% | residual activity [8]: 6% | residual activity [9]: 31% | residual activity [10]: 4%

CC(C)[C@H](CO)Nc1nc(Nc2cc(N)cc(Cl)c2)c2ncn(C(C)C)c2n1
residual activity [11]: 122% | residual activity [12]: 117% | residual activity [3]: 87% | residual activity [4]: 50% | residual activity [5]: 44% | residual activity [6]: 13% | residual activity [13]: 92% | residual activity [7]: 93% | residual activity [8]: 87%

CCN1/C(=C/C(C)=O)Sc2ccc(OC)cc21
residual activity [11]: 122% | residual activity [1]: 79% | residual activity [2]: 54%

COc1ccc(-c2cnc3c(-c4ccsc4)cnn3c2)cc1
residual activity [11]: 126% | residual activity [12]: 88% | residual activity [3]: 88% | residual activity [4]: 79% | residual activity [14]: 82% | residual activity [15]: 99% | residual activity [16]: 92% | residual activity [7]: 80% | residual activity [8]: 82%

NC(=O)Nc1sc(-c2ccc(F)cc2)cc1C(N)=O
residual activity [17]: 31% | residual activity [1]: 69% | residual activity [2]: 27% | residual activity [3]: 66% | residual activity [4]: 25% | residual activity [15]: 41% | residual activity [16]: 20% | residual activity [18]: 89% | residual activity [13]: 55% | residual activity [19]: 57% | residual activity [20]: 17% | residual activity [7]: 92% | residual activity [8]: 82% | residual activity [9]: 85% | residual activity [10]: 55%

COc1ccc(Cl)cc1NC(=O)Nc1cc(C)nc2ccccc12
residual activity [17]: 58% | residual activity [1]: 88% | residual activity [2]: 78% | residual activity [4]: 91% | residual activity [5]: 94% | residual activity [6]: 92%

O=S(=O)(c1cccc2cnccc12)N1CCCNCC1
residual activity [17]: 74% | residual activity [6]: 52% | residual activity [7]: 53% | residual activity [8]: 17% | residual activity [10]: 55%

Nc1ncnc2c1cnn2-c1ccccc1
residual activity [1]: 96% | residual activity [2]: 90% | residual activity [4]: 83% | residual activity [5]: 99% | residual activity [6]: 87% | residual activity [14]: 100% | residual activity [16]: 101% | residual activity [20]: 87% | residual activity [10]: 73%

O=C1Cc2c([nH]c3ccc([N+](=O)[O-])cc23)-c2ccccc2N1
residual activity [1]: 48% | residual activity [2]: 40% | residual activity [3]: 18% | residual activity [4]: 36% | residual activity [5]: 10% | residual activity [6]: 9% | residual activity [14]: 106% | residual activity [15]: 109% | residual activity [16]: 112% | residual activity [18]: 107% | residual activity [13]: 100% | residual activity [19]: 45% | residual activity [20]: 45% | residual activity [9]: 118%

O=C(Nc1nc2ccccc2n1CCN1CCOCC1)c1cccc([N+](=O)[O-])c1
residual activity [17]: 75% | residual activity [3]: 79% | residual activity [4]: 83% | residual activity [6]: 66% | residual activity [14]: 113% | residual activity [18]: 104% | residual activity [13]: 81% | residual activity [19]: 104% | residual activity [20]: 81% | residual activity [8]: 80% | residual activity [9]: 103% | residual activity [10]: 84%
